G9a inh = qHTS Assay for Inhibitors of Histone Lysine Methyltransferase G9a; Histone-lysine N-methyltransferase EHMT2 (Homo sapiens), Q96KQ7; G9a H3K9 monomethylation, AlphaScreen, 2 h; Potency, µM (doses to about 102 µM), without a hit: at the top dose activity, negative = inhibition, most hits filed as inhibitors; actives 8.8% (n = 350,000); AID 504332, 2011; also: % is scaled to controls: 0 for no effect and ±100 for the full control effect; nearly all actives have a fitted effect of over 75% in size
Target sequence (Q96KQ7 913-1193 limits assumed): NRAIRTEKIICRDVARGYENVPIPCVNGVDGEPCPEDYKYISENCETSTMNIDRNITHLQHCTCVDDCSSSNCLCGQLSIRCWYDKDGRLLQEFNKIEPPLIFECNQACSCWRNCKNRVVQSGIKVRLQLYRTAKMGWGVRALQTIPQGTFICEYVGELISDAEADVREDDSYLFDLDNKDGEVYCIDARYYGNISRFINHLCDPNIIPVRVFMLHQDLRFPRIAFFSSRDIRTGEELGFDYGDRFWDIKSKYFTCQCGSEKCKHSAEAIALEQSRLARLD
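Enzyme 20 nM + cpd, 15 min RT; add b-H3K9 pep 500 nM / SAM 20 uM; 2 h RT; anti-H3K9me1 Ab 0.5 ug/mL + SA donor / anti-rabbit acceptor beads 20 ug/mL each, 10 min; AlphaScreen read.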
JMJD2A Tudor inh = qHTS Assay for Inhibitors of JMJD2A-Tudor Domain; AID 504339, 2011; AlphaScreen JMJD2A-Tudor / H3K4me3 peptide binding; actives 4.4% (n = 390,000); Potency, µM (top dose mostly 114 µM), for the others: top-dose activity change, negative = inhibition, most hits filed as inhibitors; also: % is scaled to controls: 0 for no effect and ±100 for the full control effect; nearly all actives have a fitted effect of over 50% in size
Sfp PPTase inh = qHTS Assay for Inhibitors of Bacillus subtilis Sfp phosphopantetheinyl transferase (PPTase). 4'-phosphopantetheinyl transferase ffp (Bacillus subtilis), Q9F4F7. Biochemical Sfp PPTase activity, qHTS. Potency, µM, for inactives: largest response in the series, negative = inhibition, hits mostly inhibitors. actives 3.5% (n = 310,000). AID 1490, 2009;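 also: the enzyme is Sfp with the accession as filed and its product quenches rhodamine fluorescence; 0% = enzyme reaction without inhibitor and -100% = no enzyme wells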
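Sfp 15 nM + cpd, 15 min RT; start w/ rhodamine-CoA 5 uM, BHQ-2-YbbR 12.5 uM (final); 50 mM Hepes pH 7.6, 10 mM MgCl2, 0.01% NP-40, 0.01% BSA; read 525/598 nm at 0 and 30 min.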
HP1b binding inh = HTS for Inhibitors of HP1-beta Chromodomain Interactions with Methylated Histone Tails; Chromobox protein homolog 1 (Homo sapiens), P83916; AlphaScreen HP1-beta / biotin-H3K9me3 peptide binding; Potency, µM (doses to about 114 µM), without a hit: at the top dose activity change, negative = inhibition, most hits filed as inhibitors; actives 0.56% (n = 390,000); also: nearly all actives have a fitted effect of over 70% in size
Target sequence (P83916 whole entry, looked up): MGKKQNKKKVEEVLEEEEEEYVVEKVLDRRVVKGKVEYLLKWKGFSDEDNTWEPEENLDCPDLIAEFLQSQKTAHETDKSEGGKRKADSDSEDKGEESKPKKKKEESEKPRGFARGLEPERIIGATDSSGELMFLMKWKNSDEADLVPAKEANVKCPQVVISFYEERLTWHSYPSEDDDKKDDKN
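HP1-beta protein (50 nM final) preincubated 30 min at room temperature with biotinylated H3(1-18)K9me3 peptide (50 nM) in PBS pH 7.4, 0.01% Tween-20, then compound added for 30 min. AlphaScreen streptavidin donor/nickel chelate acceptor beads (10 ug/mL final), 30 min dark, luminescence read.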
BAZ2B block = qHTS Assay for Inhibitors of BAZ2B; Potency, µM (top dose mostly 114 µM), without a hit: at the top dose activity change, negative = inhibition, most hits filed as inhibitors; AlphaScreen BAZ2B-H3K14Ac peptide displacement; actives 4.4% (n = 360,000); Bromodomain adjacent to zinc finger domain protein 2B (Homo sapiens), Q9UIF8; AID 504333, 2011; also: % is scaled to controls: 0 for no effect and ±100 for the full control effect; nearly all actives have a fitted effect of over 60% in size
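BAZ2B 50 nM plus b-H3(5-23)K14Ac 50 nM, PBS pH 7.4/0.01% Tween-20, 30 min RT; compound added (max 110 uM), 30 min RT; streptavidin donor/Ni-chelate acceptor beads 10 ug/mL final, 20 min dark; AlphaScreen read.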
Active calls of the source: *; ? = inconclusive; · = no result given; ! = a repeat was not active; [ ] = another dose, or the depositor's remark. Most compounds without a hit are left out; they make up all but 12% or so of the library. Calls follow the shape of the dose curve; as a rule, active = well fitted curve in the direction sought with a large enough effect; inconclusive = small, poorly fitted or top-dose-only effect, or another doubt; inactive = no such curve, though single readings can be large; an effect the other way counts as inactive or inconclusive. Potency is read from the fitted curve at half-maximal effect.

SMILES | G9a inh | JMJD2A Tudor inh | Sfp PPTase inh | HP1b binding inh | BAZ2B block
CCC(=O)Nc1ccc(CC)cc1-c1nc2ccccc2n(Cc2ccccc2)c1=O | -1%[59 µM] | -22% | · | 23% | -2%
O=C1SC(SCc2ccccc2)=N/C1=C\c1ccc(C(=O)O)cc1 | · | ? | 56µM* | -11% | ?
c1ccc(-c2cn(C[C@H]3CC[C@H](Cn4cc(-c5ccccn5)nn4)O3)nn2)nc1 | · | 0.89µM* | -14% | -2% | 0.79µM*
CCOC(=O)c1c(NC(=O)COc2ccc(Br)cc2)sc(C(C)=O)c1C | 14µM* | -11% | · | -7% | -2%
O=C(CSc1nnc(C2CC2)n1Cc1ccccc1)c1cc2ccccc2o1 | 45µM* | 56µM* | -13% | 14% | -35%
CCNc1ccc(N=Nc2c(C)n(C)n(-c3ccccc3)c2=O)cc1 | ? | -27% | -5% | 6% | 32µM*
CCc1ccc(CNC(=O)c2ccc(NC(=O)N3CCCCc4ccccc43)cc2)cc1 | 7%[59 µM] | -24% | · | -13% | -3%
O=C(O)c1cc(=O)c2cccc(O)c2[nH]1 | -33%[2.33 µM] | 28µM* | 79µM*! | 49% | ·
C#CCOc1c(Cl)cc(/C=N/NC(N)=S)cc1OCC | ? | -14% | 9% | 40% | -4%
CCOC(=O)C1=C(COC(=O)CCc2ccc(CC)cc2)NC(=O)NC1C (stereo not drawn) | -22%[59 µM] | -4% | · | 30% | 10%
Cc1c(C#N)c2ccccc2n1C | 26% | -4% | 2% | 37% | -1%
CCOc1ccc(Oc2ccc(Cl)cc2N)cc1 | 50µM* | 1% | 5% | 47% | ?
Cc1ccc(C(=O)N2CCn3c4c(c5cc(C)ccc53)CCCC42)cc1 (stereo not drawn) | 11µM* | ? | · | -22% | 14µM*
COc1ccc(NC(=O)CSc2nc3ccccc3nc2N2CCCC2)c(OC)c1 | · | -3% | -14% | 35% | 9%
COc1cc(CN2CCN(Cc3ccco3)CC2)cc(OC)c1 | 8.9µM* | 0.79µM* | ? | ? | 25µM*
CCOc1cc(/C=C/c2cc(C(=O)O)c3ccccc3n2)ccc1O | -4%[59 µM] | ? | -3% | 17% | 3%
CC1CCN(S(=O)(=O)c2ccc(NC(=O)CN3CCCC3)cc2)CC1 | 10µM* | 4µM* | 4% | -26% | 71µM*
CCCC(=O)Nc1ccc(NC(=O)c2ccccc2OC)cn1 | -4%[59 µM] | 6% | 14% | 11% | -4%
NS(=O)(=O)c1ccc(CCNC(=O)c2ccc[nH]c2=S)cc1 | 1.4µM* | 2.2µM* | 56µM* | ? | -18%
CC(CCc1ccco1)NC(=O)c1cc2c(-c3ccccc3F)nn(C)c2s1 (stereo not drawn) | 89µM* | -21% | 45µM* | 8% | -2%
COc1ccc(CNC(=O)C2CCN(S(=O)(=O)c3cccc(-c4noc(C)n4)c3)CC2)cc1 | 0%[59 µM] | -24% | · | 2% | -29%
CC(=O)Nc1ccc(C(=O)CSc2nnc(-c3ccc(O)cc3)n2CC2CCCO2)cc1 (stereo not drawn) | 20µM* | 79µM* | ? | -14% | -28%
Cc1cc(=O)n(C)c(=O)n1CCCCCCN1CCCC1 | 11µM* | 3.2µM* | -11% | ? | ?
S=c1[nH]nc(-c2ccco2)n1-c1ccc(Cl)cc1 | ? | 32µM* | -15% | -8% | -15%
CCc1cccc(C)c1NC(=O)Cn1nc(C)c2nn(-c3ccc(Cl)cc3)c(C)c2c1=O | -1%[59 µM] | -9% | · | 27%[57 µM] | 2%
SMILES | G9a inh | JMJD2A Tudor inh | Sfp PPTase inh | HP1b binding inh | BAZ2B block
O=C(COc1cccc2cccnc12)N/N=C/c1ccccc1O | · | -33% | -3% | 97% | -35%
CCOC(=O)c1ccc(NC(=O)Cn2nnc(-c3ccc(C(F)(F)F)cc3)n2)cc1 | 0%[59 µM] | -1% | · | 10% | -16%
COc1ccc(-c2nc3ccc(Cl)cc3c(=O)n2Cc2ccccc2)cc1COc1ccc(NC(C)=O)cc1 | · | -14% | · | · | ·
CN(CC(=O)Nc1cccc(F)c1)C(=O)c1cc(-c2ccco2)nc2ccccc12 | 15%[0.501 µM] | 10µM* | · | 50µM* | 50µM*
CCOC(=O)c1ccc(N=C2NC(=O)CS2)cc1 | 20%[59 µM] | -18% | 6% | 26% | 0%
Cc1nnc(SC2CC(=O)N(c3ccccc3)C2=O)s1 (stereo not drawn) | 8.9µM* | 12% | 35µM* | -7% | 2%
O=C(c1ccc(Cl)cc1)c1oc2ccccc2c1CS(=O)c1ccccc1 (stereo not drawn) | ? | ? | 45µM* | -4% | -35%
COc1cc2c3c(c1)c(N=NC(N)=S)c(O)n3C(C)(C)C=C2C | · | -21% | -2% | 6% | -19%
O=C1C=C(O)c2ccccc2C1=O | · | · | 79µM*! | · | ·
Cc1ccc(OCC(=O)NCc2ccco2)cc1C | -40%[59 µM] | -22% | ? | 3% | -35%
O=[N+]([O-])c1ccc(N2CCN(Cc3cccc([N+](=O)[O-])c3)CC2)cc1 | -11% | ? | 3% | -7% | ?
Oc1ccccc1CN1CCN(C(O)(c2ccccc2)c2ccccc2)CC1 | 35µM* | -17% | -8% | 2% | 50µM*
COCCCn1c(=N)c(C(=O)NC2CCCC2)cc2c(=O)n3ccccc3nc21 | -22%[59 µM] | -5% | · | 32% | -14%
CCOc1cccc(NC(=O)CSc2sc3c(O)cc(=O)[nH]c3c2C#N)c1 | ? | -15% | 35µM* | 13% | -27%
COC(=O)c1sccc1S(=O)(=O)N1CCN(c2ccccc2)CC1 | -10%[59 µM] | -25% | · | 28% | -18%
COC(=O)C1=C(C)N(CCCC(=O)O)C(=O)NC1c1cccc(OC)c1 (stereo not drawn) | · | 2% | · | 29% | ·
CCOC(=O)CC1=NN(c2ccccc2)C(=O)/C1=C\c1ccc(OC)cc1OC | 10µM* | 14µM* | -17% | 16µM* | 11µM*
O=C(CN1CCN(c2ccc(O)cc2)CC1)Nc1ccc(S(=O)(=O)N2CCCC2)cc1 | · | 50µM* | · | ? | ·
COc1ccccc1/C=C1/C(=O)ON=C1C | -34%[12.7 µM] | -21% | -28% | 7% | -19%
CCOC(=O)c1c(NC(=O)CSc2nnnn2-c2ccccc2)sc2c1CC(C)(C)NC2(C)C | · | ? | -11% | -5% | 71µM*
CC(C)CN1C(=O)C(=O)N(CC(=O)NC(C)CCc2ccccc2)C1=O (stereo not drawn) | ? | ? | · | 7% | 23%
CC(=O)c1ccc(NC(=O)Cn2c(=O)cc(C)c3c(C)nn(-c4cccc(F)c4)c32)cc1 | 16%[59 µM] | -15% | · | -17% | -2%
NC(N)=Nc1ccc(N=C(N)N)cc1 | ? | -6% | 9% | 37% | ?
CC(C)N1C(=O)S/C(=C\c2ccc(-c3ccc(Cl)c(C(=O)O)c3)o2)C1=O | 40µM* | 79µM* | -28% | -11% | -34%
CCCC[C@H](NC(C)=O)C(=O)N[C@@H](CCC(=O)O)C(=O)N[C@@H](Cc1cnc[nH]1)C(=O)N[C@H](Cc1ccccc1)C(=O)N[C@@H](CCCN=C(N)N)C(=O)N[C@H](Cc1c[nH]c2ccccc12)C(=O)NCC(N)=O | · | · | 34% | · | ·
CC(=O)N(Cc1cc(=O)[nH]c2ccccc12)c1ccc(C)cc1 | 32µM* | 1% | -7% | 22% | 12%

Bioassay records deposited in PubChem BioAssay by National Center for Advancing Translational Sciences (NCATS).
